Shown are actives, neighbours in structure and some others; about 3.7% of the full set was active somewhere.
NLRP3 yeast inh: blocks the NALP3 inflammasome reconstituted in yeast. Yeast reconstituted NLRP3/ASC/caspase-1, beta-gal luminescence, 24 h. inhibition, % at 10 µM. hit rate 0.39% among 330,000. AID 2825;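 active = inhibition of 50% or more; inactive = inhibition below 50%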
tim10-1 inh: tim10-1 yeast growth inhibition; inhibition, % at 20 µM; hit rate 2.2% among 330,000; S. cerevisiae tim10-1 ts strain growth, BacTiter-Glo, 24 h;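 active = inhibition of at least 40%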;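 also: mutant grown at 25 °C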
TIM10 inh: growth inhibitors of TIM10 yeast strain | S. cerevisiae TIM10 strain growth, BacTiter-Glo luminescence, 24 h | inhibition, % at 10 µM | hit rate 1.4% among 330,000 | AID 463195;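 active = inhibition of 40% or more at the single tested concentration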;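 also: wild-type TIM10 isogenic control strain grown at permissive 25 °C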
PfHsp90 set2: inhibits growth of yeast expressing Plasmodium falciparum Hsp90; S. cerevisiae expressing PfHsp90, BacTiter-Glo ATP, 48 h; yeast lacking PDR1 and PDR3 efflux regulators; inhibition, % at 9.4 µM; hit rate 0.32% among 310,000; AID 504621;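 active = every replicate shows inhibition above about 80%, whatever the replicate mean, limit read from the data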
tim23-1 inh: growth inhibitors of tim23-1 mutant yeast | S. cerevisiae tim23-1 growth, BacTiter-Glo luminescence, 24 h | inhibition, % at 20 µM | hit rate 1.3% among 330,000;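 active = growth inhibition of the mutant yeast at or above 50%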;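 also: temperature-sensitive mutant grown at 25 °C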
tim23-1 conf: confirmation of tim23-1 mutant yeast growth inhibitors; shares compounds with tim23-1 inh; inhibition, % at 20 µM; AID 463218; hit rate 83% among 4,400; S. cerevisiae tim23-1 growth, BacTiter-Glo luminescence, 24 h;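 active = inhibition above about 39% in either of two replicate wells at 20 µM, limit read from the data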;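 also: temperature-sensitive tim23-1 mutant grown at 25 °C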
Of the large screens only hits and unclear results are named; the others gave an inactive call (follow-up assays come after a bar, where shown).

Cc1ccc(S(=O)(=O)N2C(=O)[C@@H]3Cc4ccccc4CN3C2=O)cc1	tim23-1 inh 51 | tim23-1 conf 41
COc1ccc(OC)c(CCNC(=O)CCc2nnc3ccc(N4CCCC4)nn23)c1	none
Cc1nc(=O)c(-c2ccccc2)c(C)n1-c1ccccc1Cl	none (no result: PfHsp90 set2)
O=[N+]([O-])c1ccc(-c2nc(Nc3cccc(O)c3)c3ccccc3n2)cc1	none
Cc1nc2ccc(NS(=O)(=O)c3ccc(Br)cc3)cc2s1	tim23-1 inh 51.1 | tim23-1 conf inactive
CCOC(=O)c1c(NC(C)=O)sc2c(O)c(Br)cc(Br)c12	none (no result: NLRP3 yeast inh, tim10-1 inh, TIM10 inh, tim23-1 inh)
CCOc1ccc(CCNC(=O)COC(=O)c2ccc(C)s2)cc1OCC	none
CCCCOc1cccc(NC(=O)CSc2nncn2C)c1	none
CCOc1ccc(NC(=O)c2ccc3c(c2)C(=O)N(Cc2ccncc2)C3=O)cc1	none (no result: PfHsp90 set2)
COc1ccc(N2CCC(CNC(=S)Nc3ccc(C)cc3C)C2)cc1 (stereo not drawn)	tim23-1 inh 53 | tim23-1 conf 68
COCCCn1c(=O)c2sccc2n(Cc2cc(C(=O)OC)ccc2OC)c1=O	none
O=S(=O)(c1cccc(F)c1)N1CCN(C(=S)NCC2CCCO2)CC1 (stereo not drawn)	none
COc1cccc(/C=C/C(=O)c2ccc3c(c2)OCO3)c1OC	tim23-1 inh 53 | tim23-1 conf 54
CN(C)c1ccc(Nc2ccc([N+](=O)[O-])cn2)cc1	none
Cc1ccc(C(=O)Nc2nc(-c3ccccn3)cs2)s1	tim23-1 inh 61.7 | tim23-1 conf 55.2
Cc1cccc(NC(=O)CSc2cccc[n+]2[O-])c1C	none
CCc1cc(C(=O)c2ccc(C)cc2)c(NC(=O)CCl)s1	tim23-1 inh 50.3 | tim23-1 conf 49.0
CC(C)N(Cc1ccccc1)S(=O)(=O)N(C)C	tim23-1 inh 76 | tim23-1 conf inactive
O=C(NC1CC1)c1cc2cc(Br)ccc2s1	none
Cc1ccc(-c2cc(-c3cccs3)[nH]n2)c(O)c1	tim23-1 inh 51.3 (no result: PfHsp90 set2) | tim23-1 conf inactive
O=C(CCl)N(c1ccccc1)c1c[nH]c2ccccc12	none
S=c1[nH]nc(C2CCCCC2)n1/N=C/c1ccc(Cl)cc1	tim23-1 inh 63 | tim23-1 conf inactive
O=C(N/N=C/c1cn(-c2ccccc2)nc1-c1cccs1)c1ccncc1	none
COc1ccc(C(=O)NCN2CCN(c3ccccc3)CC2)cc1OC	none
Nc1ccc(Sc2cnn(-c3ccccc3)c(=O)c2Cl)cc1	tim23-1 inh 50.4 | tim23-1 conf inactive
NC(=S)NNc1cccc2cccnc12	tim23-1 inh 58.0 | tim23-1 conf inactive
CCOC(=O)c1cnc2ccccc2c1NCCO	none
O=[N+]([O-])c1ccc(/C=N/NC(=S)Nc2ccc(Cl)cc2Cl)s1	none
COC(=O)[C@@H]1C[C@@]2(O)[C@@H](O)[C@@H](O)[C@@H](O)C[C@H]2N1CC1CCCCC1	none
c1ccc(N2CCN(C3CC4CCC3C4)CC2)cc1 (stereo not drawn)	none
Cc1csc2nc(O)c(C(=O)NCCCc3ccccc3)c(=O)n12	tim23-1 inh 73 | tim23-1 conf 53
C/C(=N\Nc1ccccc1C)c1cccnc1	none
CCOC(=O)CCCC(=O)N1CCOCCOCCOCC1	none
CCCCC(=O)NC(c1ccc(N(C)C)cc1)c1ccc2cccnc2c1O (stereo not drawn)	tim23-1 inh 54 | tim23-1 conf 53
COc1ccc(N2CCN(C(=O)COC(=O)[C@@H](NC(=O)c3c(F)cccc3F)C(C)C)CC2)cc1	none (no result: NLRP3 yeast inh, tim10-1 inh, TIM10 inh, tim23-1 inh)
COc1ccc(C2=NN(C(C#N)c3ccc(OC)cc3)C(c3ccccc3)C2)cc1 (stereo not drawn)	none (no result: NLRP3 yeast inh, tim10-1 inh, TIM10 inh, tim23-1 inh)
Cc1ccc(C)c(Nc2nc(-c3cccnc3)cs2)c1	tim23-1 inh 50 | tim23-1 conf inactive
O=C1C=C(c2ccc3ncccc3c2)C[C@@H](c2ccc(Cl)cc2)C1	tim23-1 inh 52 | tim23-1 conf inactive
CN(C(=O)COC(=O)c1cc2ccccc2cc1O)C1CCCCC1	tim23-1 inh 55 | tim23-1 conf 49
CCCNC(=S)Nc1cc2oc3ccccc3c2cc1OC	tim23-1 inh 51.9 | tim23-1 conf 52.1
C=CCc1cccc(/C=N/NC(=O)CNc2cccc3ccccc23)c1O	tim23-1 inh 57.1 | tim23-1 conf 72.7
O=C(NNC(=S)Nc1ccc(F)cc1)c1ccccc1OC(F)F	none
Cc1ccc(-c2nc(Nc3ccc(O)cc3)c3ccccc3n2)cc1	tim23-1 inh 74 | tim23-1 conf 44
Cc1ccc(C2=CC(=O)C[C@H](c3ccc(Cl)cc3)C2)cc1	none
O=C(O)c1cc([N+](=O)[O-])cc2ccccc12	none (no result: NLRP3 yeast inh, tim10-1 inh, TIM10 inh, tim23-1 inh)
CCCC(=O)NC(c1ccc(C)cc1)c1ccc2cccnc2c1O (stereo not drawn)	PfHsp90 set2 113, tim23-1 inh 61 | tim23-1 conf 58
COc1ccccc1/C=C/C(=O)OCC(=O)c1c(N)n(C)c(=O)n(C)c1=O	tim23-1 inh 94.8 | tim23-1 conf inactive
Cn1c(C(=O)NCCc2c[nH]c3ccccc23)cc2sccc21	tim23-1 inh 57 | tim23-1 conf 57
Oc1ccc(Cl)cc1CNc1cnc2ccccc2c1	tim23-1 inh 61.6 | tim23-1 conf 64.5
CC(C)(C)c1nnc(N/N=C/c2ccccc2O)n(N)c1=O	tim23-1 inh 62 | tim23-1 conf 47
O=C(OCc1cccc(F)c1)c1cc2ccccc2cc1O	tim23-1 inh 94 | tim23-1 conf inactive
Cc1ccc(O)c(C2=Nc3ccccc3N=C(c3ccc([N+](=O)[O-])cc3)C2)c1	none
O=c1[nH]nc(-c2ccc([N+](=O)[O-])o2)c(=O)[nH]1	none (no result: NLRP3 yeast inh, tim10-1 inh, TIM10 inh, tim23-1 inh)
COc1cc(CN2CCN(CC#Cc3ccccc3)CC2CCO)cc(OC)c1 (stereo not drawn)	none (no result: PfHsp90 set2)
Cc1ccc(-c2nc(Nc3cccc(O)c3)c3ccccc3n2)cc1	tim23-1 inh 83 | tim23-1 conf inactive
COc1ccccc1Nc1nc(N)nc(CSC(=S)N2CCC(C)CC2)n1	tim23-1 inh 50 | tim23-1 conf inactive
CC(C)C(NC(=O)C1CCCCC1)C(=O)NC1CCCC(C)C1C (stereo not drawn)	none
CCn1cc(Br)c(C(=O)Nc2ccc(Cl)cc2Cl)n1	tim23-1 inh 94 | tim23-1 conf inactive
O=[N+]([O-])c1ccc(SNc2ccccc2)c([N+](=O)[O-])c1	none (no result: NLRP3 yeast inh, tim10-1 inh, TIM10 inh, tim23-1 inh)
CC(C)(C)NC(=O)C12CCC(C)(c3nc4ccccc4nc31)C2(C)C (stereo not drawn)	tim23-1 inh 53 (no result: PfHsp90 set2) | tim23-1 conf inactive
C=CCn1c(-c2cc(-c3ccc(C)cc3)nc3ccccc23)n[nH]c1=S	tim23-1 inh 59.8 | tim23-1 conf 52.6
CN(C)CCOc1ccc(-c2c(-c3ccsc3)sc3ccccc23)cc1	tim23-1 inh 76 | tim23-1 conf 57
COc1ccc(-c2cc(C(=O)N3CCCC3)no2)cc1	none
